This note sets out measurements from PubChem BioAssay (EPA / NIEHS).

The source made the active and inactive calls. How the source made its calls: active means hit-call score of the fitted dose curve at least 0.9, where 1 is the maximum; inactive means score below 0.9.

The nature of this assay: ATG_GLI_CIS: Attagene CIS-FACTORIAL HepG2 Assay for human Zinc Finger Protein GLI1 (AID 2282945). As to conditions: HepG2, Attagene cis-factorial reporter mRNA, GLI element; actives raise or lower the signal. The procedure:
ATG_CIS is a cell-based, multiplexed-readout assay that uses HepG2, a human liver cell line, with measurements taken at 24 hours after chemical dosing in a 24-well plate.ATG_GLI_CIS is one of 52 assay component(s) measured or calculated from the ATG_CIS assay. It is designed to make measurements of mRNA induction, a form of inducible reporter, as detected with fluorescence intensity signals by Reverse transcription polymerase chain reaction (RT-PCR) and Capillary electrophoresis technology.Data from the assay component ATG_GLI_CIS was analyzed into 1 assay endpoint. This assay endpoint, ATG_GLI_CIS, was analyzed with bidirectional fitting relative to DMSO as the negative control and baseline of activity. Using a type of inducible reporter, measures of mRNA for gain or loss-of-signal activity can be used to understand the reporter gene at the transcription factor-level as they relate to the gene GLI1. Furthermore, this assay endpoint can be referred to as a primary readout, because this assay has produced multiple assay endpoints where this one serves a reporter gene function. To generalize the intended target to other relatable targets, this assay endpoint is annotated to the dna binding intended target family, where the subfamily is zinc finger.
Human liver HepG2 cells are transiently transfected with multiple reporter transcription units (MRTUs) in 6-well plates using FuGene 6 reagent (Roche; 3 ml FuGene/1 mg DNA). The MRTU constructs are regulated by a cis-regulating element (promoter). […] A major difference between the CIS and TRANS system is that in CIS activities of endogenous TFs are measured, whereas the TRANS assay evaluates changes in activities of exogenous, chimeric NR-Gal4 proteins. […] At the end of 24 hour incubation, total RNA was isolated using TriZol reagent (Invitrogen). The isolated RNA is then reverse-transcribed using oligo(dT) primer and Mo-MLV reverse transcriptase (Invitrogen) with DNAse I (Ambion) treatment for 30 min. The one-tenth of the produced cDNA was amplified by PCR using Taq DNA polymerase (Invitrogen) and two reporter sequence-specific primers. The PCR products were fluorescently labeled by primer extension with 6-arboxyfluorescein (6-FAM) 5'-labeled reporter sequence-specific primer (2 min at 95 C, 20 s at 68 C and 10 min at 72 C) and these products were digested with 5U of HpaI (New England Biolabs) for 2h at 37 C. The fragments were purified using Qiaquick PCR columns (Qiagen), analyzed on an ABI 3130xL genetic analyzer (Applied Biosystems) with peak positions identified by using a set of X-rhodamine (ROX)-labeled MapMarker1000 molecular weight standards (BioVentures). The raw capillary electrophoresis data was processed using Attagraph software (Attagene).
Turning to `CCC(O)CO` (stereo not given), the outcome was inactive. The same measure, in the same setting: in the case of `CCCCCCCCCCCCN(CCCCCCCCCCCC)CCCCCCCCCCCC` it was “inactive”; in that of `CC(C)=CCC/C(C)=C/COC=O`, “inactive”; in that of `COCCOCCOCCOCCOCCO`, “inactive”.

Regarding `CCCC/C=C\CCCCCCCCCC=O`, the call was inactive. For the molecule `CCCCCC(=O)OCCc1ccccc1`, the molecule was classed as inactive.

The AC50 is the midpoint of the concentration-response curve, whichever way the signal moves. Turning to `BrC1CCC(Br)C(Br)CCC(Br)C(Br)CCC1Br` (stereo not given), the AC50 was 69.1 µM (active). Consider `CC(C)(C)c1n[nH]c(=S)n(N)c1=O`, for which the molecule was classed as inactive. Turning to `O=c1cc(-c2ccccc2)oc2cc(O)cc(O)c12`, the result was inactive. On the same count and under the same terms, for `Sc1nc(S)nc(S)n1` the value was “inactive”. Still for that read-out and setting: for `C=C(C)C(=O)O[C@H]1C[C@@H]2CC[C@@]1(C)C2(C)C` the value was “inactive”. On the same count and under the same terms, for `Cc1ccc(C(=O)O)o1` the value was “inactive”. On to `N#Cc1nc(Cl)c(Cl)c(Cl)c1Cl`, for which the AC50 is 5.39 µM (active). Consider `CN(C)C(=N)N=C(N)N`, for which the outcome was inactive.

`O=C[C@H](O)[C@H](O)[C@H](O)CO`: the result was inactive. Same read-out and setting: for `NC(=O)NC1NC(=O)NC1=O` (stereo not given) the value was “inactive”; for `CC[C@]12CCCN3CCc4c(n(c5ccccc45)[C@@](O)(C(=O)OC)C1)[C@@H]32`, “inactive”; for `COC(C)CCO` (stereo not given), “inactive”. Consider `CCCCCCC#CC(=O)OC`, for which the call was inactive. Same read-out and setting: in the case of `CCCCCCCCCCC(CO)CCCCCCCC` (stereo not given) it was “inactive”; in that of `C=CC(C)(C)O`, “inactive”. Still for that read-out and setting: for `CCC(C(=O)NC(N)=O)c1ccccc1` (stereo not given) the value was “inactive”.

`O=Nc1ccc(Nc2ccccc2)cc1`: the AC50 was 55 µM (active). With `c1cc(C(c2ccc(OCC3CO3)cc2)c2ccc(OCC3CO3)cc2)ccc1OCC1CO1` (stereo not given), the molecule was classed as inactive.

As for `ClCCCl`, the call was inactive. As for `CCC(=O)OCCC(C)CCC=C(C)C` (stereo not given), the outcome was inactive. The same measure, in the same setting: in the case of `O=C1C(c2[nH]c3ccc(S(=O)(=O)O)cc3c2O)=Nc2ccc(S(=O)(=O)O)cc21` it was “inactive”. On to `CCC/C=C/C=O`, for which the result was inactive. For `O=C1CCCCCCCCCCCCCCO1`, the outcome was inactive.

Take `CC(O)C(C)O` (stereo not given): the result was inactive. On the same count and under the same terms, for `O=C1CCCCCCCCCCOCCCCO1` the value was “inactive”; for `CC(C)(N)CO`, “inactive”. Turning to `CC(C#N)(CCC(=O)O)N=NC(C)(C#N)CCC(=O)O` (stereo not given), the molecule was called inactive. Still for that read-out and setting: in the case of `O=Cc1ccc(F)cc1` it was “inactive”; in that of `O=C[C@@H](O)[C@H](O)[C@H](O)CO`, “inactive”. Consider `Nc1cc(Cl)c(O)c(Cl)c1`, for which the AC50 was 157 µM (active). For `Nc1ccc(S(=O)(=O)O)c(N)c1`, the result was inactive. For the molecule `CC[Si](OC(C)=O)(OC(C)=O)OC(C)=O`, the molecule was called inactive. Turning to `O=[N+]([O-])c1cc(C(F)(F)F)ccc1Cl`, the call was inactive.

On to `CCCCC(CC)COC(=O)/C=C\C(=O)OCC(CC)CCCC` (stereo not given), for which the molecule was classed as inactive.
